Screens as filed in PubChem BioAssay.
Tau fibril ThT: tau fibrillization inhibition (ThT binding); P10636; recombinant tau K18 P301L, heparin-induced fibrillization, ThT fluorescence; Potency, µM (series often up to 57.4 µM), inactives show top-dose activity, negative = inhibition, most hits filed as inhibitors; hit rate 2.1% among 270,000; also: nearly all actives have a fitted effect of over 55% in size
Target sequence (P10636 561-689 P618L limits assumed): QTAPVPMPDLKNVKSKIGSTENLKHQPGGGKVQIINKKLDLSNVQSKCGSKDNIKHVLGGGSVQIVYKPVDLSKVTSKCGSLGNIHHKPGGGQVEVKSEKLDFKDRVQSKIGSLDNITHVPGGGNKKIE
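Heparin-induced (20 uM) aggregation of recombinant human K18 P301L tau, 15 uM unlabeled with 0.24 uM labeled, pH 7 acetate buffer, 6 hr at 37 C with compound. Fibrils quantified by 30 uM ThT fluorescence after 1 hr ambient incubation.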
Tau fluor cs: counter-screen for tau fibril formation inhibitors | tau K18 P301L (four-repeat tau fragment) Alexa594 fluorescence, heparin fibrillization | Potency, µM (series often up to 57.7 µM), for the others: at the top dose activity change, negative = decrease | hit rate 0.93% among 280,000; also: nearly all actives have a fitted effect of over 55% in size
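Human K18 P301L tau (15 uM unlabeled plus 0.24 uM Alexa 594-labeled, final) in 100 mM sodium acetate pH 7 was mixed with compound and 20 uM heparin and incubated 6 hr at 37 C.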
Gal4-VP16 FLuc: counter-screen for ROR gamma inhibitors: Gal4-VP16 reporter; Drosophila S2 Gal4-VP16 UAS-luciferase, luminescence, 20 h; Potency, µM (top dose mostly 53.6 µM), for the others: at the highest dose activity, negative = inhibition, actives largely listed as inhibitors; hit rate 3.5% among 310,000;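 also: Gal4-VP16 expression switched on by copper sulfate through the metallothionein promoter; nearly all actives have a fitted effect of over 50% in size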
RORgamma inh: inhibitors of mouse ROR gamma transcriptional activity; P51450; Drosophila S2 Gal4-RORgamma UAS-luciferase reporter, 20 h; Potency, µM (doses to about 53.6 µM), inactives show at the highest dose activity change, negative = inhibition, most hits filed as inhibitors; hit rate 5.4% among 310,000; also: nearly all actives have a fitted effect of over 60% in size
Target sequence (P51450 whole entry, looked up, the tested form may be a part): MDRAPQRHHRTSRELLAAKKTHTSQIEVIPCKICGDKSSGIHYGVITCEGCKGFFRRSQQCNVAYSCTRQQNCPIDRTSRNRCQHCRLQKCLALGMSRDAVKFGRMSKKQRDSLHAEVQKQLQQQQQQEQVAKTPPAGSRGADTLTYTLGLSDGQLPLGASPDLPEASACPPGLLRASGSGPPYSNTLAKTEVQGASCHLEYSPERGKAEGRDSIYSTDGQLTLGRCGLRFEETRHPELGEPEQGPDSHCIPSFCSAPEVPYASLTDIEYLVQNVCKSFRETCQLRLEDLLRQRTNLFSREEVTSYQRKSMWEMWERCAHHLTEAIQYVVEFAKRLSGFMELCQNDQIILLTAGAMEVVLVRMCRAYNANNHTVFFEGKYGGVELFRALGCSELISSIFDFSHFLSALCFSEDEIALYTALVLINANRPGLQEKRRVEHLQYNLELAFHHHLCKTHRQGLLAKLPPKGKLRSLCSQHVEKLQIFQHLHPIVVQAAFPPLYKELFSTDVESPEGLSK
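A Gal4/UAS one-hybrid system in insect cells: metallothionein-promoter Gal4–ROR gamma fusion plus Photinus luciferase reporter. Copper sulfate 700 uM final, 20 hr ambient incubation, luminescent detection after 10 min with reagent.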
Tau fibril FP: inhibitors of human tau fibril formation; P10636; K18 P301L tau heparin fibrillization, Alexa594 FP, 6 h; Potency, µM (series often up to 57.7 µM), without a hit: at the highest dose activity, negative = inhibition, actives largely listed as inhibitors; hit rate 0.39% among 280,000; AID 1468; also: nearly all actives have a fitted effect of over 55% in size
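Compound effects on tau fibrillization are measured by Alexa 594 fluorescence polarization (ex 555, em 632 nm). K18 P301L tau is used at 15 uM with 0.24 uM labeled tracer, and 20 uM heparin induces aggregation over 6 hr at 37 C.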
Active calls of the source: *; ? = inconclusive; · = no result shown; [ ] = dose if it differs, or a comment. The list is not random: actives were taken first. Their share in the collection is about 7.3%. Calls follow the shape of the dose curve; as a rule, active = well fitted curve in the direction sought with a large enough effect; inconclusive = small, poorly fitted or top-dose-only effect, or another doubt; inactive = no such curve, though single readings can be large; an effect the other way counts as inactive or inconclusive. % is scaled to controls: 0 for no effect and ±100 for the full control effect; potency is read from the fitted curve at half-maximal effect.

SMILES	Tau fibril ThT	Tau fluor cs	Gal4-VP16 FLuc	RORgamma inh	Tau fibril FP
CCOC(=S)SCC(=O)Nc1nc(-c2ccc(Br)cc2)cs1	-10.4%	?	6.31µM*	5.01µM*	?
O=C1c2ccccc2NC(c2ccc(-c3ccc(Br)cc3)o2)N1O (centres undefined)	?	?	?	7.08µM*	0.0%
CCOc1ccc(CCNC(=O)c2cccc(-n3c(C)nc4cccnc43)c2)cc1	0.6%	-0.4%	·	·	2.0%
CC(C)(C)CC(C)(C)N1CNC(=S)NC1	-11.3%	-14.5%	?	10µM*	-0.8%
C=C(C)CN=C1SC(C(=O)Nc2sc3c(c2C(=O)OC)CCC3)C(N)=C1C(N)=O (centres undefined)	?	?	-10.4%	?	7.7%
FC(F)(F)c1cc(-c2ccccc2)nc(N2CCCCC2)n1	7.8%	3.8%	-0.4%	11.3%	6.6%
COc1cccc(/C=N/NC(=O)CC(C)O)c1OC/C=C/c1ccccc1 (centres undefined)	·	·	15.8µM*	11.2µM*	·
CCN1C(=S)N[C@@H](c2cccc(F)c2)C(C(=O)OC)=C1C	·	·	11.2µM*	5.01µM*	·
CCN(CC)C(=O)Cn1c(=O)n(CCCCCC(=O)NCc2ccccc2Cl)c(=O)c2sccc21	3.1%	1.4%	·	·	-6.5%
Cc1cccc(N2C(=O)C(Cl)=C(N3CCOCC3)C2=O)c1	15.8µM*	?	?	5.8%	25.1µM*
CN1C/C(=C/c2cccnc2)C(=O)/C(=C/c2cccnc2)C1	?	-6.2%	2.82µM*	5.62µM*	?
CCOc1ccc(N2CC(NC(=O)c3ccc(S(=O)(=O)N4CCOCC4)cc3)CC2=O)cc1 (centres undefined)	7.3%	2.8%	·	·	-3.0%
O=C(O)COc1ccc(Br)cc1/C=N\Nc1ccccn1	·	·	-21.5%	2.24µM*	·
CCOc1ccc(CSCCNC(=S)Nc2ccccc2)cc1	-14.7%	?	4.47µM*	6.31µM*	-11.9%
CCN(CC)S(=O)(=O)c1ccc(S(=O)(=O)N2CCC(C(=O)NC3CCN(Cc4ccccc4)CC3)CC2)cc1	·	·	3.4%	20.4%	·
CCCCN(CCCC)C(=S)N/N=C/c1c(C)[nH]n(-c2ccccc2)c1=O	?	?	5.01µM*	1.58µM*	11.8%
COc1ccc(OCC(=O)NC(=S)NNC(=O)COc2ccc(Br)cc2Cl)cc1	?	-4.0%	3.1%[10 µM]	10µM*	-2.6%
CC1=C(C(=O)O)N2C(=O)C(NC(=O)c3ccccc3Cl)C2SC1 (centres undefined)	·	·	-11.3%	14.1%	·
CCn1c(=N)c(C(=O)NCc2ccccc2)cc2c(=O)n3cc(C)ccc3nc21	7.0%	7.4%	·	·	6.8%
COCCOC(=O)C1=C(C)N(c2ccccc2)C(=S)NC1c1ccccc1C(F)(F)F (centres undefined)	-4.3%	-12.0%	?	17.8µM*	-0.2%
CCOC(=O)C1CCN(S(=O)(=O)c2cccc(-c3cn4cc(C)ccc4n3)c2)CC1	-8.3%	-12.6%	17.8µM*	-18.7%	1.1%
O=C(CSc1nc2c([nH]c3ccccc32)c(=O)n1-c1ccc(Cl)cc1)NC1CCCCC1	3.5%	-16.8%	·	·	-9.1%
CC(C)(C)Nc1nc(C#N)nc(Nc2ccccc2)n1	·	·	2.8%	·	·
CCOc1ccc(N(CC(=O)NCCc2ccc(C)cc2)S(=O)(=O)c2c(C)noc2C)cc1	·	·	0.4%	13.1%	·
Cc1ccc(C(=O)Cc2cc3ccccc3oc2=O)c(C)c1	·	·	-27.3%	-28.7%	·
SMILES	Tau fibril ThT	Tau fluor cs	Gal4-VP16 FLuc	RORgamma inh	Tau fibril FP
COc1ccc(NC(=O)CSC2=Nc3ccccc3C3=NC(CCC(=O)NC4CCCCC4)C(=O)N23)cc1Cl (centres undefined)	-2.6%	-17.5%	·	·	-1.5%
Cc1cc2c(N=O)c(NO)ccc2[nH]1	?	-26.2%	3.16µM*	5.01µM*	2.9%
CC1=C(C(=O)O)N2C(=O)C(NC(=O)C(N)C3=CCC=CC3)C2SC1 (centres undefined)	?	-26.5%	6.2%	29.2%	?
Cc1cc(C)cc(NC(=S)N2CC(C)OC(C)C2)c1 (centres undefined)	·	·	?	15.8µM*	·
CCOc1ccccc1NC(=O)N1CCN(S(=O)(=O)c2ccc3c(ccn3C)c2)CC1	-7.6%	-24.8%	·	·	6.4%
COc1cc(O)cc2cc3c(c(O)c12)C(=O)CC(C)(O)O3 (centres undefined)	25.1µM*	?	8.6%	-2.7%	-14.2%
COc1ccccc1/C=C/C=N/NC(=O)c1cc(-c2ccco2)[nH]n1	-12.1%	-24.8%	?	11.2µM*	-13.7%
Cc1ccc(-c2nn(-c3cccc(F)c3)cc2CN2CCN(c3ccccn3)CC2)o1	?	-25.7%	-19.1%	9.3%	-6.1%
CCOc1cc(-c2ccc(OC(=O)c3ccccc3)c(OC)c2)cc(=O)c2c(C)oc(C)c12	?	-12.8%	·	·	-1.7%
COc1ccc(C(=O)CNc2ccc(C)cc2C)cc1	·	-27.1%	5.0%	?	6.0%
COc1ccc(OCCNC(=S)Nc2cccc3ccccc23)cc1	-21.4%	?	6.31µM*	2.82µM*	-16.1%
Cc1ccc(C(=O)Nc2ccccc2C(=O)Nc2ccccn2)cc1Cl	·	·	15.8µM*	?	·
Cc1ccc(C(=O)Nc2nccs2)cc1	-2.6%	4.1%	-8.2%	?	6.3%
COc1ccc(NC(=O)CSc2nc(-c3ccc(OC)c(OC)c3)[nH]c2-c2ccc(C)cc2)cc1	-11.3%	4.47µM*[quencher]	·	·	19.3%
COc1ccc(OC)c(C2=Nn3c(nnc3-c3ccccc3OC)SC2)c1	·	·	-7.1%	-34.8%	·
Cc1[nH]c2ccccc2c1/C=N/NS(=O)(=O)c1ccccc1	?	?	-6.9%	?	14.3%
CC1=CC(=O)C(C(C)C)=C/C1=N/OS(=O)(=O)c1ccccc1	14.1µM*	?	2µM*	2.82µM*	?
CCC(C(=O)NC1CCCC1)N(Cc1ccco1)C(=O)CNS(=O)(=O)c1ccccc1 (centres undefined)	·	·	0.9%	-17.8%	·
COc1cc(/C=C/C(=O)c2c(O)cc(C)oc2=O)cc(OC)c1O	28.2µM*	?	-18.7%	-29.4%	-13.6%
COc1cccc(C2=Nn3c(nnc3-c3ccc(OC)c(OC)c3)SC2)c1	·	·	0.3%	-40.0%	·
Cc1ccc(NC(=S)NCc2ccc3c(c2)OCO3)cc1	-3.9%	-14.4%	15.8µM*	12.6µM*	1.7%
C/C(=N\NC(=O)c1ccccc1N)c1ccc(NC(=O)Cc2ccccc2)cc1	·	·	-0.1%	7.2%	·
O=C(CSC(=S)N1CCCCC1)c1ccccc1	-14.1%	-13.7%	?	?	-11.2%
O=C(COc1ccccc1)N1N=C(c2cccnc2)CC1(O)C(F)(F)F (centres undefined)	-0.6%	-4.2%	18.9%	-27.0%	-2.9%
CCc1cccc(C)c1NC(=O)COC(=O)c1c2c(nc3ccccc13)/C(=C\c1cccs1)CCC2	?	-24.7%	-23.9%	?	-2.4%
COc1cccc(C2SCC(=O)N2c2ccc(Cl)cc2)c1OC (centres undefined)	1.0%	0.5%	-8.1%	3.5%[10 µM]	?
C[C@@H](O)CCC[C@H](O)/C=C/[C@H]1[C@H](O)CC(=O)[C@@H]1C/C=C\CCCC(=O)O	-8.4%	-6.4%	-2.8%	-11.6%	0.5%
CCCN1CCN(CC2=C(C(=O)OCC)C(c3ccc(Cl)cc3)NC(=O)N2)CC1 (centres undefined)	-1.0%	-5.4%	·	·	-3.4%
Cc1[nH]c2ccccc2c1/C=N/NC(=O)c1cc(-c2cccs2)[nH]n1	5.62µM*	12.6µM*[quencher]	-8.9%	21.3%	?
